# Screening results as filed in PubChem BioAssay.
# Compounds with a hit are over-represented: about 1.3% of the library has one in this group of screens.
# VLA-4 inh = inhibition in human VLA-4 binding assay, primary screen, VLA-4 allosteric modulator project, MLPCN library, flow cytometry, VLA-4 expressing cells | Integrin alpha-4 (Homo sapiens), P13612 | ligand binding flow cytometry | inhibition, % (about 7 µM as worked out from the volumes in the protocol) | actives 0.2% (n = 330,000) | AID 2557, 2010; in the data active means inhibition above about 50%
# Bfl-1 A1 inh = caspase 3/7 activation in MEF A1-2A-BIM cells, primary screen, A1 inhibitor project, cell-based, luminescence, HTS; Caspase-Glo 3/7 luminescence, 3 h; percent of clofoctol response, vehicle zero; caspase activation, % (no concentration beside the values); actives 0.066% (n = 330,000);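 active means over half of replicate activation scores above 10%, or exactly half above 10 with the replicate mean above 10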
# GRK2 inh = compounds blocking aptamer binding on GRK2 – biochemical, human GRK2, bead flow cytometry, HTS, primary screen; inhibition of aptamer binding, % at 10 µM; AID 488847, 2010; actives 0.59% (n = 330,000); FAM-aptamer displacement from GRK2; Beta-adrenergic receptor kinase 1 (Homo sapiens), P25098;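 active means inhibition of aptamer binding above 40%, roughly 3 SD of noise, on plates passing a quality check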;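 further: median bead fluorescence of bound FAM aptamer so fluorescent compounds give negative values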
# NTR1 agonist = agonists of human NTR1, primary screen, imaging, U2OS cells, beta-arrestin-GFP, high content; Neurotensin receptor type 1 (Homo sapiens), P30989; NTR1-U2OS beta-arrestin-GFP spot imaging, agonist mode; activation, % at 20 µM; actives 0.17% (n = 330,000);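 active means activation at or above 40% of the spot to cytoplasm intensity ratio, with at least 20 cells analyzed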;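 further: 0% = DMSO without peptide and 100% = 100 nM NTR1 peptide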
# B2AR ag = beta2AR agonists driving receptor internalization, primary screen, cell-based, FAP fluorogen, flow cytometry; AID 504454, 2011; Am2.2-beta2AR cells; Beta-2 adrenergic receptor (Homo sapiens), P07550; response, % (concentration not given with the values); actives 0.43% (n = 340,000);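 active means response above a set limit, near 3 SD of response in nonfluorescent compounds, cut at about 42% in these data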
# Target sequence (P07550 whole entry, looked up): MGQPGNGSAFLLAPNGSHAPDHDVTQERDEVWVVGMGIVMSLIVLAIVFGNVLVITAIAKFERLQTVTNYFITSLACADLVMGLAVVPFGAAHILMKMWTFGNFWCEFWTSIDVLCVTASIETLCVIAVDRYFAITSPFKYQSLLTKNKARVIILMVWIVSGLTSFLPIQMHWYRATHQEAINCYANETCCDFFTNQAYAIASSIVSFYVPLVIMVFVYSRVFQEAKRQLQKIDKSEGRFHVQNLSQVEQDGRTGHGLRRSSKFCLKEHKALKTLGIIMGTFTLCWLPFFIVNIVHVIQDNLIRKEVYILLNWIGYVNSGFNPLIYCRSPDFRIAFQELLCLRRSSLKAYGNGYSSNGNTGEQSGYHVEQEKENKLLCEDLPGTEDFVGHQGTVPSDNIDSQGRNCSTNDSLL
# B2AR ag CP1 = beta2AR agonists via receptor internalization, confirmation, cell-based, FAP fluorogen, flow cytometry, single point, cherry pick 1. shares compounds with B2AR ag. Am2.2-beta2AR cells, FAP surface receptor; hits give low values. percent response (surface receptor), % at 10 µM. actives 25% (n = 1,100). AID 540358, 2011;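 active means surface receptor percent response at or below 58%, roughly 3 SD from nonfluorescent compounds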
# FAP fluor counter = fluorescence artifact in beta-2AR agonist FAP counterscreen. Am2.2 cells, FAP fluorogen flow cytometry; hits give low values. calls only at 10 µM. shares compounds with B2AR ag. AID 588765. 1,100 tested, under 10 active;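 active means percent response below a set limit in fluorescence channel 1 and below 50% in channel 8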
# The depositor's hits bear a star; i = inactive; ? = inconclusive; · = not tested or not shown.
SMILES,VLA-4 inh,Bfl-1 A1 inh,GRK2 inh,NTR1 agonist,B2AR ag,B2AR ag CP1,FAP fluor counter
CC(NC(=O)C1CCCN1S(=O)(=O)c1cccc2cccnc12)c1ccccc1 (stereo unspecified),1,0,0,2,56*,106,i
CCOC(=O)c1c(C)[nH]c(C)c1C(=O)COC(=O)c1cccc(S(=O)(=O)N(CC)CC)c1,-8,0,39,1,44*,118,i
Cc1cc(C)n(C(=O)CCCC(=O)n2nc(C)cc2C)n1,22,?,0,0,54*,92,i
OCC1OC(n2cnc3ccccc32)CC1O (stereo unspecified),5,2,1,0,-3,·,·
CCSc1nnc(Cc2cc(=O)[nH]c(=O)[nH]2)n1-c1ccc(Cl)cc1,-10,0,0,6,-8,·,·
CCc1cccc2c1NC1(CCCC1)CC2C (stereo unspecified),11,0,0,2,3,106,i
O=C(O)C1=CC[C@@H](c2ccc(Cl)cc2)N(S(=O)(=O)c2ccc(Cl)cc2)[C@H]1c1ccc(F)cc1,-4,-1,0,14,3,·,·
CCOc1cccc(C(=O)Nc2ccc3oc(-c4cccnc4)nc3c2)c1,2,-1,4,4,7,103,i
COc1cccc(/C=N/NC(=S)Nc2cccc(S(=O)(=O)N(C)C)c2)c1,14,0,4,0,-2,131,i
CCCCn1c(N)c(N(CC)C(=O)c2ccc3c(c2)S(=O)(=O)c2ccccc2C3=O)c(=O)[nH]c1=O,6,1,2,3,55*,112,i
Cc1ccc(S(=O)(=O)N2CCC(C(=O)Nc3nnc(-c4ccc(F)cc4)s3)CC2)cc1,-7,-1,2,0,65*,102,i
CN(CC(=O)N1CCN(c2ccccn2)CC1)S(=O)(=O)c1ccc(Br)cc1,1,1,2,-1,107*,27*,i
CC(C)Oc1ccc(OCCSc2nc3ccccc3n2CC(=O)O)cc1,4,0,0,0,-2,·,·
O=C(COc1ccc(-n2cnnn2)cc1)Nc1ccc(F)c(F)c1,13,-2,1,0,-6,·,·
Cc1ccc(CN(C)c2nc(-c3cccnc3)nc3ccccc23)o1,5,0,5,2,45*,104,i
Cc1ccc(C(=O)N2CCN(c3ccc(NC(=O)c4ccc(Br)o4)cc3)CC2)cc1,-8,-1,1,3,12,120,i
Cc1cc(C(=O)NNS(=O)(=O)c2cc(C(=O)O)ccc2Cl)c(C)n1-c1ccccc1,-14,1,8,2,-5,·,·
CN(C(=O)c1ccccc1C(=O)OCC(=O)Nc1cccc(Br)c1)c1ccccc1,13,0,0,1,16,·,·
COc1ccc(NS(=O)(=O)c2cc(NC(=O)c3nc4nc(C)cc(C)n4n3)ccc2C)cc1,22,3,0,-1,-2,133,i
CN(C)c1ccc(-c2nnn(CC(=O)Nc3ccccc3N3CCOCC3)n2)cc1,4,-1,1,1,-14,105,i
Cc1ccccc1CCN(C(=O)c1csnn1)C(C(=O)NC1CCCC1)c1ccco1 (stereo unspecified),8,1,2,-2,7,·,·
Cc1ccc(OCC(=O)Nc2c3c(nn2C(C)(C)C)CS(=O)(=O)C3)cc1,-2,1,11,0,1,·,·
COc1cc(CCCN2C(=S)NC[C@@H]2Cc2ccccc2)cc(OC)c1OC,3,0,0,-3,-5,·,·
CCOc1cc(CNCCc2ccc(S(N)(=O)=O)cc2)ccc1OCc1ccc(Cl)cc1,11,1,0,14,50*,31*,i
Cc1ccccc1C(=O)N1CCC(C(=O)NC2CCCCCC2)CC1,-3,0,3,2,-1,·,·
SMILES,VLA-4 inh,Bfl-1 A1 inh,GRK2 inh,NTR1 agonist,B2AR ag,B2AR ag CP1,FAP fluor counter
Cc1ccc(OCC(=O)N/N=C/c2ccncc2)cc1C,1,0,0,0,2,·,·
N#Cc1ccc(CSc2ccc(S(=O)(=O)N3CCCCCC3)cn2)cc1,·,·,·,1,11,·,·
COc1ccc2nc(NC(=O)CSc3nnc(N)s3)sc2c1,11,0,0,-2,75*,78,i
O=C(CCNS(=O)(=O)c1ccc(Br)cc1)NCCCSc1ccccc1,19,1,3,-2,-3,·,·
CCOC(=O)c1ccc(N=c2sc(C(=O)OC)cc(=O)n2-c2ccc(C(=O)OCC)cc2)cc1,-14,3,0,11,48*,50*,i
Cc1ccc(S(=O)(=O)N(C)CC(=O)NNC(=O)CCC(=O)c2ccc(F)cc2)cc1,6,0,0,-1,-4,·,·
CCOc1ccc(NC(=O)c2sc3nc(C)nc(N4CCOCC4)c3c2C)cc1,1,1,1,1,69*,99,i
Cc1occc1-c1nnc(SC(C)C(=O)Nc2ccccc2F)o1 (stereo unspecified),·,·,·,0,-4,·,·
Oc1c(CN2CCOCC2)cc(COCc2ccccc2)c2cccnc12,18,?,0,·,-2,92,i
Cc1ccc(-c2nc(NC(=O)c3cc(C(C)(C)C)nn3C)sc2C)cc1Cl,-16,0,1,3,10,97,i
O=C1C2C3C=CC(C4CC34)C2C(=O)N1CCCCN1CCN(c2ccc(F)cc2)CC1 (stereo unspecified),8,1,0,1,-2,·,·
CCN(CC(=O)Nc1c(F)cccc1F)C(=O)c1ccc(=O)n(C)n1,·,·,·,·,-3,·,·
Clc1ccccc1C(c1ccccc1)(c1ccccc1)n1ccnc1,9,0,3,10,51*,30*,i
Cc1ccc(C(C[N+](=O)[O-])Sc2ccc(N)cc2)cc1 (stereo unspecified),20,1,2,54*,70*,102,i
COc1ccc(CCNC(=O)c2ccc3c(c2)OCCO3)cc1,7,-1,0,0,3,·,·
CCOC(=O)c1cnc(-n2nc(C)cc2C)nc1NC,1,0,0,2,-8,105,i
CC(C)(C)c1ccc(C(=O)NCC(=O)NCC(C)(C)N2CCOCC2)cc1,·,·,·,0,-1,·,·
COc1ccccc1CNC(=O)CN1CCN(c2ccc(C(C)=O)cc2)CC1,2,0,0,1,54*,118,i
